The target in assay [1] is High affinity nerve growth factor receptor (Homo sapiens) (UniProt P04629). The conditions noted are these: at 1 µM.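 Also: each value is the mean percent inhibition of TRKA.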
The target in assay [2] is BDNF/NT-3 growth factors receptor (Homo sapiens) (UniProt Q16620). The conditions noted are these: at 0.1 µM.
For assay [3] the target is unchanged. The conditions noted are these: at 1 µM.
In assay [4] the target is NT-3 growth factor receptor (Homo sapiens) (UniProt Q16288). The conditions noted are these: at 0.1 µM.
Chain of NT-3 growth factor receptor (Homo sapiens) (Q16288 32-839 limits assumed): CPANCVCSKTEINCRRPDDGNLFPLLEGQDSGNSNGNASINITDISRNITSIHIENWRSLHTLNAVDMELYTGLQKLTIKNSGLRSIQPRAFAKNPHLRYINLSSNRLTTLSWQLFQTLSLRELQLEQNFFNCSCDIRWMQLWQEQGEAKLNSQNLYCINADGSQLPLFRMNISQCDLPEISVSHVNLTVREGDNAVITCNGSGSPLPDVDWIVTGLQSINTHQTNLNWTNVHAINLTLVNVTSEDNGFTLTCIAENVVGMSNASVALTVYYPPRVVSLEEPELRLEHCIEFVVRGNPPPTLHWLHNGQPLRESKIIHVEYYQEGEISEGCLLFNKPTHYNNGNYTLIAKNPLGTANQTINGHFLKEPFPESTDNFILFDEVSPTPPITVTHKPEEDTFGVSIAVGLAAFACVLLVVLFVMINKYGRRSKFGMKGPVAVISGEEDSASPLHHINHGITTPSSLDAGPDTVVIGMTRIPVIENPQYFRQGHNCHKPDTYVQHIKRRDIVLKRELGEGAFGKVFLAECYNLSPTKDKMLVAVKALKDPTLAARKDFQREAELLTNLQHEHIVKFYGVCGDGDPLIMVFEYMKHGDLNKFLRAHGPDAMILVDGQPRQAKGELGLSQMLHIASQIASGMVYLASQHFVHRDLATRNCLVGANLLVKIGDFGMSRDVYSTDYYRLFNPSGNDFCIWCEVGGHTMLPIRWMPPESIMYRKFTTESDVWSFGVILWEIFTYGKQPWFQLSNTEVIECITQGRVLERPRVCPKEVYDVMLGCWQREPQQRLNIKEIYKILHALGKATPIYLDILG
The target is the same in assay [5]. The conditions noted are these: at 1 µM.
The target of assay [6] is T1, Tyrosine-protein kinase TXK (Homo sapiens) (UniProt P42681).
T1 sequence (whole entry): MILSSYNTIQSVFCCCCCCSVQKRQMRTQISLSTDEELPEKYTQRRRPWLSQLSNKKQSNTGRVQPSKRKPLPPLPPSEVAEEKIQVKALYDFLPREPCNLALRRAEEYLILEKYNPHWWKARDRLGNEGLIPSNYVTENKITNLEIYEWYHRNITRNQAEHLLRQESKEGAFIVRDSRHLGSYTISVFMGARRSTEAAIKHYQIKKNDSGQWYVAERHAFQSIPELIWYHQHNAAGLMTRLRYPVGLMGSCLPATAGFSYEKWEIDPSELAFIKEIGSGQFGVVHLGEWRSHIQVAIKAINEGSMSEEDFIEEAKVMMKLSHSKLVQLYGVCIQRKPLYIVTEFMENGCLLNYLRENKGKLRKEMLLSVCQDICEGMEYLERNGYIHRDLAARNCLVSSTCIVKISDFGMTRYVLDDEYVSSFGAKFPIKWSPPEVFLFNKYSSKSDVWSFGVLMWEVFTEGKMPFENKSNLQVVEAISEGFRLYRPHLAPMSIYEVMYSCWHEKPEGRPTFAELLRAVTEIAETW
The conditions noted are these: at 0.1 µM.

Assay [7] concerns the target T1, Tyrosine-protein kinase TXK (Homo sapiens). The conditions noted are these: at 1 µM.
Assay [8] addresses Non-receptor tyrosine-protein kinase TYK2 (Homo sapiens) (UniProt P29597). The conditions noted are these: at 0.1 µM.
Assay [9] addresses T2, Dual specificity protein kinase TTK (Homo sapiens) (UniProt P33981).
T2 sequence (whole entry): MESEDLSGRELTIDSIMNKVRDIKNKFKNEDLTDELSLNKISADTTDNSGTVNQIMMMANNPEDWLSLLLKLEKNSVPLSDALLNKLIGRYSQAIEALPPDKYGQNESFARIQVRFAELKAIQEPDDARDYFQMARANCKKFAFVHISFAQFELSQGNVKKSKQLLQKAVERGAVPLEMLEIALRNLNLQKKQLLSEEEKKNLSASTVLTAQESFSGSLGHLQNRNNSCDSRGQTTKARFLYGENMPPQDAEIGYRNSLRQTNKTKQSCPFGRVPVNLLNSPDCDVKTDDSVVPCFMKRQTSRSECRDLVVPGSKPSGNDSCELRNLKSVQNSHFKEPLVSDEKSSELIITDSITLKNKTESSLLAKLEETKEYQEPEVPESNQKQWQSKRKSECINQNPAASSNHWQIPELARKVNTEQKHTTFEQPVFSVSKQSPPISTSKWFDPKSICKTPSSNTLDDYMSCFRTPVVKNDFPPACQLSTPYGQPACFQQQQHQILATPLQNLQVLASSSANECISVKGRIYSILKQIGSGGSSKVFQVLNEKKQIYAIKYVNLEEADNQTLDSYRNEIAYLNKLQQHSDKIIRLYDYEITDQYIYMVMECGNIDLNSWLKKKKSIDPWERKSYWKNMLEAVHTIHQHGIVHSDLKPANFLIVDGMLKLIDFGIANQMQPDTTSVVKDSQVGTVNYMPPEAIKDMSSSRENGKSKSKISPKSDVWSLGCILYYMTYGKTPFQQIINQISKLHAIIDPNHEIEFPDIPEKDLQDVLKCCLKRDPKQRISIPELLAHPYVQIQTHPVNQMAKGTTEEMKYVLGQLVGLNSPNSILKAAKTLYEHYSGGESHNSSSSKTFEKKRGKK
The conditions noted are these: at 1 µM.

In assay [10] the target is T3, Aurora kinase A (Homo sapiens) (UniProt O14965).
T3 sequence (whole entry): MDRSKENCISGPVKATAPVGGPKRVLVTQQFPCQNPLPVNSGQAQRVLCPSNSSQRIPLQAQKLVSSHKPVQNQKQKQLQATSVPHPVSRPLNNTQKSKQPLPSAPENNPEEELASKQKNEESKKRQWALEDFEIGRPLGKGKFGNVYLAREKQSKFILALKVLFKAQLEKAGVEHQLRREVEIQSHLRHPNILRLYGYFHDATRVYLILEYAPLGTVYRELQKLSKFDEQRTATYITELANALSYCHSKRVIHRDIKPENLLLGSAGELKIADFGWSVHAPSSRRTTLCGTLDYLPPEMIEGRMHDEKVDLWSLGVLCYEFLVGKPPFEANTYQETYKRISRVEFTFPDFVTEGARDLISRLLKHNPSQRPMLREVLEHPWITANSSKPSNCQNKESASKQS
The conditions noted are these: at 0.1 µM.

Assay [11] concerns the target T3, Aurora kinase A (Homo sapiens). The conditions noted are these: at 1 µM.
Assay [12] has as its target Aurora kinase B (Homo sapiens) (UniProt Q96GD4). The conditions noted are these: at 0.1 µM.
Assay [13] has the same target. The conditions noted are these: at 1 µM.
Assay [14] deals with T4, Aurora kinase C (Homo sapiens) (UniProt Q9UQB9).
T4 sequence (whole entry): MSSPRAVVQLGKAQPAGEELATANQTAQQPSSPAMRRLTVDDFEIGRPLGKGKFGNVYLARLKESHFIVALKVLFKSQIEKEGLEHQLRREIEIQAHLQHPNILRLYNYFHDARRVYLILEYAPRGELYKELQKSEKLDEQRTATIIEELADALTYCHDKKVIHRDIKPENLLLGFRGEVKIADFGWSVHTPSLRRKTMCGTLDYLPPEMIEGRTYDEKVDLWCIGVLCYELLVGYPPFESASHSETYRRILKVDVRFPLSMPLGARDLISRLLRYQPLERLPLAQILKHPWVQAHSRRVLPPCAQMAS
The conditions noted are these: at 0.1 µM.

Assay [15] deals with T4, Aurora kinase C (Homo sapiens). The conditions noted are these: at 1 µM.
Assay [16] deals with Serine/threonine-protein kinase 10 (Homo sapiens) (UniProt O94804). The conditions noted are these: at 0.1 µM.
Chain of Serine/threonine-protein kinase 10 (Homo sapiens) (O94804 whole entry, looked up): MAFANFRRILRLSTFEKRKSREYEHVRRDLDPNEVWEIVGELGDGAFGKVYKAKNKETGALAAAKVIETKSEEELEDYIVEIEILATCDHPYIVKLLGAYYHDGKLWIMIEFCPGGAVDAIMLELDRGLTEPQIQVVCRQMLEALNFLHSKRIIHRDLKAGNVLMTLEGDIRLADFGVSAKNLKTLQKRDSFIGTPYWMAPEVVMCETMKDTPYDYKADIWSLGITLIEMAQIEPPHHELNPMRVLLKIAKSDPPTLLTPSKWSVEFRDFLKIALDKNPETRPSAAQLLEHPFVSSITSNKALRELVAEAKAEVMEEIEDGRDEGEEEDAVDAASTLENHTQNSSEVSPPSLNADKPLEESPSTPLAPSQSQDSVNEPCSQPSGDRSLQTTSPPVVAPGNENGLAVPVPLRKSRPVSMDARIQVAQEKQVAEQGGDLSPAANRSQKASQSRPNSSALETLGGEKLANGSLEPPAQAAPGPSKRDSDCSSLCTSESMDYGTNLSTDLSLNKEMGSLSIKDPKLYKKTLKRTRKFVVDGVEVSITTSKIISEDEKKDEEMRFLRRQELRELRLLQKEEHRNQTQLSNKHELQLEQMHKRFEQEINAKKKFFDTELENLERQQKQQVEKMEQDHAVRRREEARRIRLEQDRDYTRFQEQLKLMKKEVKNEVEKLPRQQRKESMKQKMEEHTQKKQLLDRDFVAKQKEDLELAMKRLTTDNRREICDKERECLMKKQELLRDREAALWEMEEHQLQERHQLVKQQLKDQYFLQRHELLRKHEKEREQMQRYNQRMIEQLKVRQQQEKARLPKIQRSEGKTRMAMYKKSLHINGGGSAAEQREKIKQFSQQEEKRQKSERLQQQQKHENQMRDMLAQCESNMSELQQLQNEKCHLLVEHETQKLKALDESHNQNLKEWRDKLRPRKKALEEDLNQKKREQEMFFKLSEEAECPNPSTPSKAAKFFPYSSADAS
For assay [17] the target is unchanged. The conditions noted are these: at 1 µM.
For assay [18], the target named is T5, Mitogen-activated protein kinase kinase kinase kinase 2 (Homo sapiens) (UniProt Q12851).
T5 sequence (whole entry): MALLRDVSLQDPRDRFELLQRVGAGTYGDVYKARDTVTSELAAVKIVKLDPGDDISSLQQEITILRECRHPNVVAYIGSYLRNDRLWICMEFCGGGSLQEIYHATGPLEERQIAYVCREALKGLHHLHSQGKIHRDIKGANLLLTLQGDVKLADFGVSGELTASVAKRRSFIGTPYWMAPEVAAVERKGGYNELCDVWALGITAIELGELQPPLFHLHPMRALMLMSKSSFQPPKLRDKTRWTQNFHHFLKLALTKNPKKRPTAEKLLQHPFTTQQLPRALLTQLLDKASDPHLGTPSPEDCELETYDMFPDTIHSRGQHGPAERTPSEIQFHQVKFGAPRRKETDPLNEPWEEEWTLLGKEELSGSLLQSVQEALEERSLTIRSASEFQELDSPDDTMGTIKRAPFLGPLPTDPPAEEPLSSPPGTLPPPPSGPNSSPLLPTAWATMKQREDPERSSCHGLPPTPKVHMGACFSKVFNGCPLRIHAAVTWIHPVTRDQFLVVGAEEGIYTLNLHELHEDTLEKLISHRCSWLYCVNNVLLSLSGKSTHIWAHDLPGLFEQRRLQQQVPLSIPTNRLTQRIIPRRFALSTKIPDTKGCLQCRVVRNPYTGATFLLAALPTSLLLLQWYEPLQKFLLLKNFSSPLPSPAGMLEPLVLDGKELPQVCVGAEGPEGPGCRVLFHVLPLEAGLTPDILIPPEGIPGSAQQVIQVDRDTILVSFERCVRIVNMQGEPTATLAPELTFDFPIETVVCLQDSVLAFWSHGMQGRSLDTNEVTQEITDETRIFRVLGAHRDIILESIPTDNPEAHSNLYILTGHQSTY
The conditions noted are these: at 0.1 µM.

Assay [19] addresses T5, Mitogen-activated protein kinase kinase kinase kinase 2 (Homo sapiens). The conditions noted are these: at 1 µM.
Assay [20] concerns the target Mitogen-activated protein kinase kinase kinase kinase 4 (Homo sapiens) (UniProt O95819). The conditions noted are these: at 0.1 µM.

Structures are written as SMILES.

Chain of High affinity nerve growth factor receptor (Homo sapiens) (P04629 33-796 limits assumed): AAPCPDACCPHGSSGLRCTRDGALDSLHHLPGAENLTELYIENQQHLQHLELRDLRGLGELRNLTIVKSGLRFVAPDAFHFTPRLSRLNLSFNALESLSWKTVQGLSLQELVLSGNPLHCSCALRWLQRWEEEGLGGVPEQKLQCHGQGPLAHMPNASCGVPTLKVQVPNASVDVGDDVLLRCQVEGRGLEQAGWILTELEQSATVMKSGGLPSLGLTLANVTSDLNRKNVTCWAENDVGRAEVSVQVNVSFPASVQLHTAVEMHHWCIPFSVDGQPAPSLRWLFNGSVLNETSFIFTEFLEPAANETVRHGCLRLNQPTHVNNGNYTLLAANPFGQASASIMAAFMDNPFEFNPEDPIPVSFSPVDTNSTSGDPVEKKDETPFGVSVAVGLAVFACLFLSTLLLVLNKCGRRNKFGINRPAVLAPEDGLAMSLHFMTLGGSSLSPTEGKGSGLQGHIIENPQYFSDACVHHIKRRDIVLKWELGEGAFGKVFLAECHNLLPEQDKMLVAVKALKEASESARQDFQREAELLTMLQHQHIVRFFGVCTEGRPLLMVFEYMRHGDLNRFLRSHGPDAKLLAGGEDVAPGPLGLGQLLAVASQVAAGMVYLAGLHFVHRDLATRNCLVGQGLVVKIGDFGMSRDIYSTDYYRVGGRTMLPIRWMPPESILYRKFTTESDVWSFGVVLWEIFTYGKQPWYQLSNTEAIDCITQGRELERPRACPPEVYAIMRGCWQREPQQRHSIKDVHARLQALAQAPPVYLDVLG
Chain of Aurora kinase B (Homo sapiens) (Q96GD4 whole entry): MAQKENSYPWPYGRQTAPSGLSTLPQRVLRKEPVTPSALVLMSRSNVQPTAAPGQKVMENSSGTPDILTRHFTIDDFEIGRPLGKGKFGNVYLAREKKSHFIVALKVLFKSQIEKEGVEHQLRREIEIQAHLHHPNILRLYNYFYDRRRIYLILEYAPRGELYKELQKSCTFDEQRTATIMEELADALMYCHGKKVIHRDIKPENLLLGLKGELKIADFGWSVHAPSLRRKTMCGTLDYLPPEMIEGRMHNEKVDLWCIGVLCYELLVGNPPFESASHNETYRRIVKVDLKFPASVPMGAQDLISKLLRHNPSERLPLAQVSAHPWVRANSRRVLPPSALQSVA
Chain of BDNF/NT-3 growth factors receptor (Homo sapiens) (Q16620 32-822 limits assumed): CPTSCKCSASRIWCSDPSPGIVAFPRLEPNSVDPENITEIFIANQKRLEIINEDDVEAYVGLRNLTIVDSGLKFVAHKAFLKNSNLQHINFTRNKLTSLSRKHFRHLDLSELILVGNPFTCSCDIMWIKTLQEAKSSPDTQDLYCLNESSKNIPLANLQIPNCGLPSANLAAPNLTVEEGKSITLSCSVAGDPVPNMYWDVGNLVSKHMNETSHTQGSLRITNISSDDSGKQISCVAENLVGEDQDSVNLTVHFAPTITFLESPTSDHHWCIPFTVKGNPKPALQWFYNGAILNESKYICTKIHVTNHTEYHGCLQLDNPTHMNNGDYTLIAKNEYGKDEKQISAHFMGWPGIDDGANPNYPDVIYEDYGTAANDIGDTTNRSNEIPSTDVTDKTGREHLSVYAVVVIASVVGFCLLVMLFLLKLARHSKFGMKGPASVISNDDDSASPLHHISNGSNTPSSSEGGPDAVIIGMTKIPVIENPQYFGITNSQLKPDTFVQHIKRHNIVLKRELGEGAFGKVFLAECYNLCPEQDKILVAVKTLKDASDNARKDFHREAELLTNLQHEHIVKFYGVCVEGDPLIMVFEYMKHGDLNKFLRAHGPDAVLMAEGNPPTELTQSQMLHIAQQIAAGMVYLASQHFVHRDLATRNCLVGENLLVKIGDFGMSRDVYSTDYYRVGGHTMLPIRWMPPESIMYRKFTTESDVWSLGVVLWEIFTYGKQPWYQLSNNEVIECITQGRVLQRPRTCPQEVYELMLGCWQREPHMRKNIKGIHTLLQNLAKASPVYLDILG
Chain of Non-receptor tyrosine-protein kinase TYK2 (Homo sapiens) (P29597 whole entry): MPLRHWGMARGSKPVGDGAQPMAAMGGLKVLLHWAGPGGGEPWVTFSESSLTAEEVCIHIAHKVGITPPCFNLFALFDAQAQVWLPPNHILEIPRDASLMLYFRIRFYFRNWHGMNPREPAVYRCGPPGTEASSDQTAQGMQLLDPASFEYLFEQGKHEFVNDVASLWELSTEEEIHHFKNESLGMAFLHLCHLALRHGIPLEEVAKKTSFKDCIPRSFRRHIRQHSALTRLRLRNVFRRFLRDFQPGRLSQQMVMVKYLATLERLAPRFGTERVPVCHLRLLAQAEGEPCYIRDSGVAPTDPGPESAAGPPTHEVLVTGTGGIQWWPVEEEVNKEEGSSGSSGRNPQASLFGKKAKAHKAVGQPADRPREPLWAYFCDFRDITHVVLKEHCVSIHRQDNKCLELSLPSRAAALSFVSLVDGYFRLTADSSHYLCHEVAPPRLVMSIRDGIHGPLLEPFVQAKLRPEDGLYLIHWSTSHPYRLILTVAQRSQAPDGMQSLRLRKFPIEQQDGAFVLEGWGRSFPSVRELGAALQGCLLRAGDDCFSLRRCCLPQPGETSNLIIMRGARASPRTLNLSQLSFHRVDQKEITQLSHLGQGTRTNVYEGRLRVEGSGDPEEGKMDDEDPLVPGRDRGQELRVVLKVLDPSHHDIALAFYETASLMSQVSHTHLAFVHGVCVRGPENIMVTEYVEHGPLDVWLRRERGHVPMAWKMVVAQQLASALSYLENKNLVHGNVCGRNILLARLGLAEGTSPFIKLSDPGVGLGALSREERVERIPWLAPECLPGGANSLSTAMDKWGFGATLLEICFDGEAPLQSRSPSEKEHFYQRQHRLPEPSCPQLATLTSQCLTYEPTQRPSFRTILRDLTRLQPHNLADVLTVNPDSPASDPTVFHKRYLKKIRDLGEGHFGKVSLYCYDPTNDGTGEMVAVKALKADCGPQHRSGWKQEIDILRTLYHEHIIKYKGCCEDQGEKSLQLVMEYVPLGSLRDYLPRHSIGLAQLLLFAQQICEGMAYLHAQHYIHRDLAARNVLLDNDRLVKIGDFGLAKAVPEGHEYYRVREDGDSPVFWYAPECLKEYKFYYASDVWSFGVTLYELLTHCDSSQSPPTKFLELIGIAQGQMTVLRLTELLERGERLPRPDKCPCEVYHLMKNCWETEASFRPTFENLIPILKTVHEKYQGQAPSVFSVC

In the case of `COc1ccccc1Nc1ncc(-c2ccccc2)o1`, the inhibition – broadly, the drop in the measured response relative to a control, in per cent – in assay [1] came out at 4.51%; in [2], 4.57%; in assay [3], 8.84%; in [4], 4.02%; in assay [5] it was 9.48%; in [6] it was 0.91%. Further, the inhibition in assay [7] was 6.86%; in assay [8], -6.02%; in assay [9] it was 11.9%; in assay [10] it was 4.71%; in assay [11] it was 8.83%; in [12], 4.39%. Moreover, the inhibition in assay [13] was 11.1%; in assay [14] it was 3.63%; in assay [15], 12.5%; in [16], 8.13%; in [17], 8.47%; in assay [18], -0.05%. In addition, the inhibition is 4.63% in assay [19] and 6.79% in [20].
As to `CC(C)=Cc1cccc2c1/C(=N/Nc1ccc(S(N)(=O)=O)cc1)C(=O)N2`, the inhibition in assay [1] was 51.5%; in assay [2], 22.4%; in assay [3] it was 75.3%; in assay [4], 23.6%; in assay [5], 77.2%; in assay [6], 3.64%. Also, the inhibition in assay [7] amounted to 12.9%; in assay [8], 3.75%; in assay [9], 51.7%; in assay [10] it was 25.6%; in assay [11], 93.1%; in [12], 8.72%. Moreover, the inhibition was found to be 45% in assay [13]; 5.14% in [14]; 65.6% in assay [15]; 1.18% in [16]; 10.2% in assay [17]; 1.89% in assay [18]. Moreover, the inhibition was determined as 6.11% in assay [19] and 3.27% in [20].
For the compound `CCc1cccc(NC(=O)Nc2ccc(Oc3ccc4nc(NC(=O)OC)[nH]c4c3)cc2)c1`, the inhibition was determined as 43.7% in assay [1]; 21.4% in assay [2]; 30.7% in [3]; 20.4% in assay [4]; 30.3% in assay [5]; 2.03% in assay [6]. Further, the inhibition is 5.13% in assay [7]; -5.85% in [8]; 6.45% in assay [9]; 2.16% in assay [10]; 8.38% in assay [11]; 7.89% in assay [12]. Further, the inhibition in assay [13] turned out to be 15.6%; in assay [14], 10.3%; in assay [15], 37.5%; in assay [16], 46.8%; in assay [17] it was 57.8%; in [18], 1.82%. Besides, the inhibition in [19] came to 5.21%; in assay [20], 1.49%.
`CS(=O)(=O)CCNCc1ccc(-c2ccc3ncnc(Nc4ccc(OCc5ccccc5)c(Cl)c4)c3c2)o1`: the inhibition in assay [1] came to 4.84%; in assay [2], 2.92%; in assay [3], 2.87%; in assay [4], 1.98%; in assay [5], 2.17%; in assay [6], 1.26%. Moreover, the inhibition in assay [7] turned out to be 1.47%; in [8], 1.67%; in assay [9] it was 6.09%; in [10], 0.56%; in assay [11], 1.2%; in assay [12], 2.22%. Also, the inhibition worked out at 10.4% in [13]; 1.18% in assay [14]; 7.9% in assay [15]; 1.97% in assay [16]; 8.82% in [17]; 3.3% in assay [18]. Further, the inhibition in assay [19] amounted to 7.74%; in assay [20], 2.21%.
On to `Cc1cccc(-c2n[nH]cc2-c2ccc3ncccc3n2)n1`, for which the inhibition in [1] was -0.2%; in assay [2] it was -0.22%; in assay [3], 0.79%; in assay [4] it was 0.22%; in assay [5], -0.92%; in [6], 1.27%. In addition, the inhibition in assay [7] was 2.32%; in assay [8] it was -0.15%; in assay [9], 3.31%; in assay [10], 2.76%; in assay [11] it was 2.37%; in assay [12], -1.18%. Besides, the inhibition in [13] is 4.2%; in assay [14], 0.3%; in assay [15] it was -2.95%; in assay [16], 3.36%; in assay [17], 7.9%; in [18], 1.72%. Also, the inhibition in [19] was 0.72%; in [20], 5.33%.
Consider `[O-][S+]1CCN(Cc2ccc(-c3ccc4ncnc(Nc5ccc(OCc6ccccc6)c(F)c5)c4c3)o2)CC1`, for which the inhibition was 1.44% in assay [1]; 1.84% in assay [2]; 1.51% in assay [3]; 0.84% in [4]; 2.26% in assay [5]; 2.49% in assay [6]. Further, the inhibition in assay [7] was 3.34%; in assay [8] it was -3.81%; in assay [9] it was 12.9%; in [10], 2.01%; in assay [11] it was 5.78%; in assay [12] it was 1.65%. The inhibition in assay [13] was 4.29%; in assay [14], 0.94%; in assay [15] it was 7.34%; in assay [16], 2.71%; in assay [17], 6.62%; in assay [18] it was 0.36%. Besides, the inhibition turned out to be 1.57% in assay [19] and 3.5% in assay [20].
Turning to `COc1cccc(-n2ncc3c(N/N=C/c4cccc(F)c4)ncnc32)c1`, the inhibition in assay [1] is 3.57%; in assay [2], 2.75%; in [3] it was 6.27%; in [4], 2.97%; in [5] it was 7.58%; in [6], -0.86%. Besides, the inhibition in assay [7] is 1.52%; in assay [8] it was -0.2%; in assay [9] it was 10.5%; in [10], -2.23%; in assay [11], 16.9%; in [12] it was -1%. Besides, the inhibition in assay [13] is 7.83%; in [14], -2.12%; in assay [15], 1.75%; in assay [16] it was 3.91%; in assay [17], 11.8%; in assay [18], 1.55%. Moreover, the inhibition in [19] came to 4.59%; in assay [20] it was 7.45%.

For the origin of these results see ChEMBL document CHEMBL1961873, “Compounds: GSK PKIS; Assays: Nanosyn kinase panel” (2012).
